Screening results from PubChem BioAssay.
Only some compounds are listed: those with a hit (about 5.8% of all), similar ones and a draw of the others.
ALOX12 inh: ALOX12 (human) lipoxygenase inhibition. P18054. purified 12hLO, xylenol orange hydroperoxide absorbance. Potency, µM (doses to about 108 µM), without a hit: at the top dose activity change, negative = inhibition, hits mostly inhibitors. 580,000 tested, 1.1% active. AID 1671190; also: % is scaled to controls: 0 for no effect and ±100 for the full control effect
Target sequence (P18054 whole entry, looked up): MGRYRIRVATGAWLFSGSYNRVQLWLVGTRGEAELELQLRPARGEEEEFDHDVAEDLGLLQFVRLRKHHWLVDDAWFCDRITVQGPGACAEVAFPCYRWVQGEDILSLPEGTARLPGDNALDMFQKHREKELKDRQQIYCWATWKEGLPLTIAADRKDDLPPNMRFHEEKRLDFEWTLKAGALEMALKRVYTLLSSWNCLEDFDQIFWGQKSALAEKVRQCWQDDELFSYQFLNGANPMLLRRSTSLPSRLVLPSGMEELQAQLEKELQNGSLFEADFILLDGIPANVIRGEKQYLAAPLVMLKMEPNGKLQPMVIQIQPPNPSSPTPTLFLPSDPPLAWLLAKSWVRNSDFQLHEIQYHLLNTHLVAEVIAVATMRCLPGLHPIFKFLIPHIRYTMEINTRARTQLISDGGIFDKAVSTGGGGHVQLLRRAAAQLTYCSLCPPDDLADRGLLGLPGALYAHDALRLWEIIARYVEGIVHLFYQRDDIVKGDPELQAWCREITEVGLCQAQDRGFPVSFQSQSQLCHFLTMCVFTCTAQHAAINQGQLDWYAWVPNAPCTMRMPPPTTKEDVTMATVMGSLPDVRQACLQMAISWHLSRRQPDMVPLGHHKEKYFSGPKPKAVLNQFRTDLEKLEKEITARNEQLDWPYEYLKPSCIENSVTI
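Hydroperoxide product was detected by ferrous iron/xylenol orange as the 573 to 405 nm absorbance ratio. Arachidonic acid at 40 uM (final) was turned over for 30 min at room temperature by 150 nM human 12hLO, pH 7.0 Hepes buffer, after 15 min compound preincubation.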
KB-3-1 cytotox: KB-3-1 parental cell cytotoxicity. KB-3-1 viability, CellTiter-Glo ATP luminescence, 72 h. 400,000 tested, 1.4% active. Potency, µM (doses to about 46.1 µM), usual class: cytotoxic; also: % is scaled to controls: 0 for no effect and ±100 for the full control effect; nearly all actives have a fitted effect of over 60% in size
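Screening of KB-3-1 cells (DMEM, 10% FBS, phenol-red free) ran from lowest to highest compound concentration; after 72 h at 37 °C viability was read luminescently and curves fitted.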
SW480 rerep: induces DNA re-replication in SW480 colon adenocarcinoma cells | Potency, µM (series often up to 46.1 µM), without a hit: top-dose re-replication activation, most hits filed as activators | SW480 DNA re-replication, Hoechst DNA content imaging, 48 h | AID 624297 | 340,000 tested, 1.8% active; also: % of control where 0% means no effect; nearly all actives have a fitted effect of over 55% in size
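First, 250 cells per well were seeded. Next, compound or vehicle (23 nL) was pinned in, plates sat 48 hr at 37 C. Finally Hoechst was added for 40 min before fluorescence scanning.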
MCF10A rereplic: inducers of DNA re-replication in MCF 10A breast cells | MCF 10A DNA re-replication, Hoechst nuclear intensity, 48 h | Potency, µM (titrated, usually from 46.1 µM), inactives show at the highest dose activity, positive = re-replication, hits mostly activators | 350,000 tested, 2.9% active | AID 624296; also: % of control where 0% means no effect; nearly all actives have a fitted effect of over 50% in size
KB-V1 cytotox: KB-V1 MDR subline cytotoxicity; KB-V1 MDR cells viability, CellTiter-Glo, 72 h; Potency, µM (series often up to 46.1 µM), most hits filed as cytotoxic; 400,000 tested, 3.4% active; also: % is scaled to controls: 0 for no effect and ±100 for the full control effect; nearly all actives have a fitted effect of over 60% in size
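Readout: CellTiter-Glo luminescence, 10 min after addition. Cells: KB-V1 MDR subline, 72 h at 37 degrees C with compound. Analysis: corrected, normalized data fitted to concentration-effect curves.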
PINK1 modulator: PINK1 expression modulation | PINK1 immunofluorescence, high-content cytometry, 24 h | Potency, µM (top dose mostly 76.6 µM), without a hit: at the highest dose activation (PINK1 increase), hits mostly activators | 410,000 tested, 0.2% active | AID 624263; active = well fitted activation curve with a large enough effect; inconclusive = small, poorly fitted or top-dose-only effect; cell line not stated here; also: % of control where 0% means no effect; nearly all actives have a fitted effect of over 65% in size
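Fluorescence from anti-PINK1 antibody, together with nuclear and cell stains, was scanned on a laser-scanning cytometer. Before staining, stable-line cells were incubated 24 hours with compounds at 5 concentrations; primary antibody 12 h at 10 degrees C.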
* hit, by the source's call; [ ] = remark or other dose. Unless noted, calls follow the shape of the dose curve; as a rule, active = well fitted curve in the direction sought with a large enough effect; inconclusive = small, poorly fitted or top-dose-only effect, or another doubt; inactive = no such curve, though single readings can be large; an effect the other way counts as inactive or inconclusive. Potency is read from the fitted curve at half-maximal effect.

c1cc2c(cc1OC1CN(CC3CCCCC3)C1)OCO2 was read as ALOX12 inh 5.6%[12.5 µM].
For COCCn1c(=O)c(-c2cccc(C#N)c2)nc2cnc(Nc3ccccc3)nc21 the results were ALOX12 inh inconclusive and PINK1 modulator 25.1µM*.
For Cc1c(Cl)c(C(=O)NC2C3CC4CC(C3)CC2C4)nn1C (centres undefined) the results were ALOX12 inh 0.0%, KB-3-1 cytotox inactive, SW480 rerep -2.3%, MCF10A rereplic 12.7%, KB-V1 cytotox 14.6µM* and PINK1 modulator -2.0%[38.3 µM].
`O=C(c1ccccc1)N(CCCl)C(=O)N(CCCl)C(=O)c1ccccc1` gave ALOX12 inh 10µM*, KB-3-1 cytotox inactive, KB-V1 cytotox inactive and PINK1 modulator -0.8%.
`CC1Cc2cc(-c3csc(NC(=O)Cc4cccs4)n3)ccc2N1S(C)(=O)=O` (centres undefined) gave ALOX12 inh -9.3%, KB-3-1 cytotox 3.26µM*, SW480 rerep 1.8%, MCF10A rereplic inconclusive, KB-V1 cytotox 2.59µM* and PINK1 modulator 3.5%.
Screening Cc1ccc(OCc2cc(C(=O)N(C)CCc3nc4ccccc4[nH]3)no2)cc1C returned ALOX12 inh 6.9%, KB-3-1 cytotox inactive, SW480 rerep inconclusive, MCF10A rereplic 20.6µM*, KB-V1 cytotox inactive and PINK1 modulator -0.1%.
Screening O=C(c1ccccc1)N1N=C(c2cccs2)CC1c1ccccc1O (centres undefined) returned ALOX12 inh 39.2%, KB-3-1 cytotox inactive, SW480 rerep -7.3%, MCF10A rereplic 17.1%, KB-V1 cytotox inactive and PINK1 modulator 2.7%.
Screening O=c1oc2ccc3ccccc3c2cc1-c1ccccc1 returned ALOX12 inh -17.9%.
`CC(=O)Nc1ccc(NC(=O)CCN2C(=O)c3ccccc3C2=O)cc1` gave ALOX12 inh inconclusive, KB-3-1 cytotox inactive, SW480 rerep -37.8%, MCF10A rereplic 0.581µM*, KB-V1 cytotox inactive and PINK1 modulator 1.1%.
`COc1cc(/C=N/NC(=O)c2cc(-c3cccs3)nc3ccccc23)ccc1O` gave ALOX12 inh 1.8%, KB-3-1 cytotox inconclusive, SW480 rerep -33.9%, MCF10A rereplic inconclusive, KB-V1 cytotox inconclusive and PINK1 modulator 14.2%.
For Cc1ccc(S(=O)(=O)c2nc(-c3ccc(F)cc3)oc2SCC(=O)NCC2CCCO2)cc1 (centres undefined) the results were ALOX12 inh -9.9%, KB-3-1 cytotox inactive, SW480 rerep -0.1%, MCF10A rereplic inconclusive, KB-V1 cytotox 1.84µM* and PINK1 modulator 9.2%.
N#C/C(=C\c1ccc(O)c(O)c1)S(=O)(=O)c1ccccc1 was read as ALOX12 inh 3.16µM*, KB-3-1 cytotox inactive, SW480 rerep -0.3%, MCF10A rereplic inconclusive, KB-V1 cytotox inactive and PINK1 modulator -2.1%.
`Cc1cc(Cl)ccc1NS(=O)(=O)c1c(C)cc(N2C(=O)CCS2(=O)=O)cc1C` gave ALOX12 inh 1.3%.
For Cc1ccc2[nH]c(=O)c(CN(CC3CCCO3)C(=S)NCc3ccco3)cc2c1 (centres undefined) the results were ALOX12 inh 2.8%, KB-3-1 cytotox inactive, SW480 rerep 0.8%, MCF10A rereplic 6.7%, KB-V1 cytotox inactive and PINK1 modulator 4.4%.
CNC[C@@H](Cc1ccccc1)NC[C@@H](CC1CCCCC1)NCCCc1ccccc1 was read as ALOX12 inh inconclusive, KB-3-1 cytotox inconclusive, SW480 rerep -3.8%, MCF10A rereplic 64.0%, KB-V1 cytotox inactive and PINK1 modulator -1.5%.
Screening O=C(Cc1ccc2c(c1)OCO2)OCc1ccc2c(c1)OCO2 returned ALOX12 inh -30.7%.
COc1ccccc1C(=O)Oc1ccc(Cl)cc1 was read as ALOX12 inh 14.9%.
